A selection: hits, their analogues and other compounds. The true share with any hit is near 4.2%.
Wnt bcat act: activates Wnt/beta-catenin signaling in a reporter cell assay; activation, % at 9.35 µM; AID 743398; activator, plate reader; 1.2% of 300,000 active; in the data active means activation above about 30%, passing the limit was not always enough
hcDAF-12 act: activates DAF-12 receptor from parasite H. contortus | HEK293 hcDAF-12 lit1-tk-luc reporter, luminescence; 0% DMSO, 100% Δ7-dafachronic acid | activation, % at 6.8 µM | 1.4% of 370,000 active | AID 652067;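 active means activation above the mean of all tested compounds plus 3 SD, cut at about 5.5% in these data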
DAX1 inh: DAX1 (NR0B1) inhibition, primary screen. HEK293T StAR-luciferase reporter, SF-1/DAX-1 repression relief. inhibition, % at 6.8 µM. 1.1% of 370,000 active;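 active means inhibition above the mean over all tested compounds plus 3 SD, cut at about 3.6% in these data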;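 further: higher inhibition means more luminescence from relief of DAX-1 repression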
ssDAF12 agonist: S. stercoralis DAF-12 activation, primary screen; HEK293 ssDAF-12/GRIP1 lit1-tk-luc reporter, luminescence; % of 3 µM dafachronic acid response; activation, % at 6.8 µM; 1% of 370,000 active;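 active means activation above the mean over all tested compounds plus 3 SD, cut at about 0.9% in these data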
hgDAF-12 ag: agonists of H. glycines DAF-12 nuclear receptor; HEK293 GAL4-hgDAF12 UAS-luciferase reporter, agonist luminescence; normalized to butyrate control; activation, % at 6.8 µM; 1.8% of 370,000 active; AID 687014;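 active means activation above a cutoff set at the mean of all screened compounds plus 3 SD, cut at about 10% in these data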
esBAF inh: inhibitors of esBAF chromatin remodeling in mouse ES cells | Bmi1-luciferase knock-in reporter, 24 h; 100% = twice the neutral-well signal | reporter increase, % at 12.5 µM | 2% of 350,000 active | AID 602393; in the data active means activation above about 40%;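 further: a rise in the Bmi1 reporter signal indicates esBAF inhibition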
DAX1 conf: NR0B1 (human) inhibition, confirmation; shares compounds with DAX1 inh; HEK293T StAR-promoter luciferase reporter, SF-1/DAX-1 repression; inhibition, % at 6.8 µM; 87% of 2,400 active; AID 652134;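 active means inhibition above the average of every tested compound plus 3 SD, cut at about 3.8% in these data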;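 further: active compounds raise luminescence by relieving repression of the StAR reporter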
SF1 AF2mut Luc: nonselective inhibitor or artifact in SF-1 mutant DAX1 counter-screen | HEK293 StAR-luciferase, SF-1 AF2 mutant, luminescence | AID 652136 | shares compounds with DAX1 inh | inhibition, % at 6.8 µM | 78% of 2,400 active;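 active means inhibition above the mean of all tested compounds plus 3 SD, cut at about 3% in these data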
LXRb hcDAF ctr: counter-screen for hcDAF-12 agonists: agonists of human LXR-beta; shares compounds with hcDAF-12 act; HEK293 Gal4-LXR tk-luc reporter, luminescence, 24 h; normalized: DMSO 0%, positive control 100%; activation, % at 6.8 µM; 3,400 tested, under 10 active; AID 743027;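 active means mean percent activation of the reporter above a cutoff set as the average over tested compounds plus their standard deviation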
Target sequence (P55055 whole entry, looked up, the tested form may be a part): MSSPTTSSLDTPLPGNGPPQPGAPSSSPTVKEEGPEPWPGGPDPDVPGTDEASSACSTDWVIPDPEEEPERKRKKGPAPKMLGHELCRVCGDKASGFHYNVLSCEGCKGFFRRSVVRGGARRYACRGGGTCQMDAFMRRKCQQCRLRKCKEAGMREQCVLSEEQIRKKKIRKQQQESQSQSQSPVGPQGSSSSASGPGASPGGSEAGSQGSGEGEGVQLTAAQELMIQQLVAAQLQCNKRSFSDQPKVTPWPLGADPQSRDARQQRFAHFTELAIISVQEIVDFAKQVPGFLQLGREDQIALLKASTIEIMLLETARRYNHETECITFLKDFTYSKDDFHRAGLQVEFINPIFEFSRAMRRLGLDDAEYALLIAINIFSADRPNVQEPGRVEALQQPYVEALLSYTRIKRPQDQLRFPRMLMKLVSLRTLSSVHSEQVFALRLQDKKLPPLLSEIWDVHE
hcDAF12 conf: hcDAF-12 agonism, confirmation assay | shares compounds with hcDAF-12 act | HEK293 hcDAF-12 lit1-tk-luc reporter, luminescence; % of Δ7-dafachronic acid response | activation, % at 6.8 µM | 61% of 3,400 active | AID 743032;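 active means mean activation across triplicate tests above the threshold derived from the earlier primary screen, cut at about 5.5% in these data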
hgDAF12 conf: hgDAF-12 agonism, confirmation assay. 80% of 3,300 active. HEK293 GAL4-hgDAF12 luciferase reporter, agonist mode; percent of butyrate response. shares compounds with hgDAF-12 ag. activation, % at 6.8 µM;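 active means mean activation over triplicate wells above the hit cutoff derived from the earlier primary screen, cut at about 11% in these data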
LXRb DAF12 ctr: LXR-beta agonism as DAF-12 counter-screen | AID 743051 | 3,300 tested, under 10 active | activation, % at 6.8 µM | shares compounds with hgDAF-12 ag | HEK293 Gal4-LXR luciferase reporter, 24 h;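 active means mean activation of the triplicate above a set limit carried over from the primary screen, none filed active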
Large screens that a line does not name were inactive (follow-up assays come after a bar, where shown); ! = not confirmed by another sample.

CC(=O)Oc1ccc2c(=O)c(-c3ccccc3)coc2c1	Wnt bcat act 41, DAX1 inh 5.9, hgDAF-12 ag 13 (no result: esBAF inh) | DAX1 conf 6.5 | SF1 AF2mut Luc 4.0 | hgDAF12 conf inactive | LXRb DAF12 ctr inactive
CO[C@H]1CN(C)C(=O)c2ccc(NC(=O)C3CC3)cc2OC[C@@H](C)N(Cc2cncnc2)C[C@@H]1C	none (no result: Wnt bcat act, hcDAF-12 act, DAX1 inh, ssDAF12 agonist, hgDAF-12 ag)
COc1cccc(/C=C/C(=O)Nc2ccc3c(c2)OCCO3)c1OC	hcDAF-12 act 7.7, DAX1 inh 10, hgDAF-12 ag 19 (no result: esBAF inh) | DAX1 conf 11 | SF1 AF2mut Luc 5.3 | LXRb hcDAF ctr inactive | hcDAF12 conf 5.9 | hgDAF12 conf 17 | LXRb DAF12 ctr inactive
CO[C@@H]1CN(C)C(=O)c2cc(NS(C)(=O)=O)ccc2OC[C@H](C)N(C(=O)C2CC2)C[C@H]1C	none (no result: Wnt bcat act, hcDAF-12 act, DAX1 inh, ssDAF12 agonist, hgDAF-12 ag)
CC(C)Cc1ccc(/C=C/C(=O)N2CCOCC2)cc1	DAX1 inh 6.0, ssDAF12 agonist 1.4, hgDAF-12 ag 16, esBAF inh 52 | DAX1 conf 9.5 | SF1 AF2mut Luc 5.2 | hgDAF12 conf 12 | LXRb DAF12 ctr inactive
O=C(C[C@H]1C=C[C@H](NC(=O)Nc2ccc3c(c2)OCO3)[C@@H](CO)O1)NCc1ccc(Cl)cc1	none (no result: Wnt bcat act, hcDAF-12 act, DAX1 inh, ssDAF12 agonist, hgDAF-12 ag)
Cc1noc(C)c1NC(=O)N(C)C[C@H]1Oc2ccc(NS(=O)(=O)c3cccs3)cc2C(=O)N([C@@H](C)CO)C[C@@H]1C	none (no result: Wnt bcat act, hcDAF-12 act, DAX1 inh, ssDAF12 agonist, hgDAF-12 ag)
CC(=O)Nc1ccc2oc(-c3ccccc3Br)nc2c1	hcDAF-12 act 8.3, DAX1 inh 5.5, hgDAF-12 ag 15 (no result: Wnt bcat act, esBAF inh) | DAX1 conf 13 | SF1 AF2mut Luc 4.7 | LXRb hcDAF ctr inactive | hcDAF12 conf inactive | hgDAF12 conf 16 | LXRb DAF12 ctr inactive
C[C@@H]1CN([C@H](C)CO)C(=O)c2cccc(NS(=O)(=O)c3ccc(Cl)cc3)c2O[C@@H]1CN(C)C(=O)Nc1ccc2c(c1)OCO2	none (no result: Wnt bcat act, hcDAF-12 act, DAX1 inh, ssDAF12 agonist, hgDAF-12 ag)
C[C@@H]1CN([C@@H](C)CO)C(=O)c2cc(C#C[C@@H](C)O)cnc2O[C@H]1CN(C)C(=O)c1ccccc1F	none (no result: Wnt bcat act, hcDAF-12 act, DAX1 inh, ssDAF12 agonist, hgDAF-12 ag)
Cc1ccc(C(=O)NC2=NCCS2)cc1Cl	none (no result: Wnt bcat act, hcDAF-12 act, DAX1 inh, ssDAF12 agonist, hgDAF-12 ag)
CC/C(=N\NC(=O)c1ccoc1C)c1ccc(C)o1	hcDAF-12 act 9.2, DAX1 inh 7.1, ssDAF12 agonist 2.1, hgDAF-12 ag 23 (no result: esBAF inh) | DAX1 conf inactive | SF1 AF2mut Luc inactive | LXRb hcDAF ctr inactive | hcDAF12 conf inactive | hgDAF12 conf inactive | LXRb DAF12 ctr inactive
O=C1Nc2ccccc2C12OC1CCCCC1O2 (stereo unspecified)	none (no result: Wnt bcat act)
O/N=C/c1ccn(-c2ccc(Br)cc2)c1	DAX1 inh 5.6, hgDAF-12 ag 14 (no result: esBAF inh) | DAX1 conf 5.9 | SF1 AF2mut Luc inactive | hgDAF12 conf inactive | LXRb DAF12 ctr inactive
O=C(/C=C/c1ccccc1)CC(=O)c1ccccc1O	DAX1 inh 4.5, hgDAF-12 ag 17 (no result: esBAF inh) | DAX1 conf inactive | SF1 AF2mut Luc 4.0 | hgDAF12 conf inactive | LXRb DAF12 ctr inactive
O=C(CC(F)(F)F)N1C[C@@H]2[C@H](c3ccccc31)[C@@H](CO)N2C(=O)C1CCCC1	none (no result: Wnt bcat act, hcDAF-12 act, DAX1 inh, ssDAF12 agonist, hgDAF-12 ag)

Bioassay records as filed in PubChem BioAssay.
